# Source: PubChem BioAssay (NCI)
# About 79,000 compounds went through this panel and 15% of them were active in at least one assay; those are over-represented in the sample as a whole. Values without a mark were called inactive. Activity calls are given as the source filed them. Rule as the data show it: active = growth inhibition above about 70%; inactive = the rest.
# Tests used:
# [1] = NCI Yeast Anticancer Drug Screen. Data for the rad50 strain (AID 155);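 also: 0% = growth of vehicle-only cultures of the same strain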; conditions: S. cerevisiae rad50 strain growth inhibition; at 50.0 µM; active compounds read high
# How it was run: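 Readout: growth inhibition relative to vehicle-treated cultures. Compound exposure was carried out in a genetically defined yeast strain deficient in DNA damage repair.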
# [2] = NCI Yeast Anticancer Drug Screen. Data for the mec2-1 strain (AID 157); conditions: S. cerevisiae mec2-1 strain, at 50.0 µM, active compounds read high
# How it was run: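 Strain: mec2-1 (DNA repair/cell cycle alteration). Compound exposure, then growth measured; inhibition expressed relative to vehicle.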
# [3] = NCI Yeast Anticancer Drug Screen. Data for the sgs1 mgt1 strain (AID 161);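 also: 0% = growth of cultures given vehicle only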; conditions: S. cerevisiae sgs1 mgt1 strain, at 50.0 µM, active compounds read high
# How it was run: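 Read-out: growth inhibition vs vehicle controls. Cells: mutant yeast strain deficient in DNA damage repair.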
# [4] = NCI Yeast Anticancer Drug Screen. Data for the cln2 rad14 strain (AID 165);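 also: 0% = growth equal to vehicle treated cultures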; conditions: S. cerevisiae cln2 rad14 strain, at 50.0 µM, active compounds read high
# How it was run: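 Compounds are applied to the cln2 rad14 yeast strain, and growth is then compared with that of vehicle-treated cultures to give inhibition.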
# [5] = NCI Yeast Anticancer Drug Screen. Data for the bub3 strain (AID 167); conditions: S. cerevisiae bub3 mutant strain, at 50.0 µM, active compounds read high
# How it was run: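 Readout: yeast growth inhibition, expressed relative to vehicle-only wells. The test organism is a mutant strain from a panel with lesions in DNA repair or checkpoint genes.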
# [6] = NCI Yeast Anticancer Drug Screen. Data for the mlh1 rad18 strain (AID 175); conditions: S. cerevisiae mlh1 rad18 strain growth inhibition; at 50.0 µM; active compounds read high
# How it was run: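 Read-out is yeast growth inhibition, calculated against vehicle-only controls. The compound was applied to a strain engineered with DNA damage repair alterations.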
SMILES,growth inhibition [1],growth inhibition [2],growth inhibition [3],growth inhibition [4],growth inhibition [5],growth inhibition [6]
CS(C)=O.CS(C)=O.[Cl][Ru+2][Cl].[NH-]c1ccccc1[NH-],38.6%,7.6%,34.4%,23.8%,-1.9%,27.8%
N#Cc1[nH]cnc1N,-6.95%,-5.95%,-11.3%,-37.5%,7.15%,4.3%
CCOC(=O)C1Oc2ccccc2OC1C (stereo unspecified),24.5%,-15.7%,9.45%,12.9%,16.3%,3.85%
Oc1ccc(C2SCc3nc4ccccc4n32)cc1 (stereo unspecified),-7.85%,-17.9%,-35.9%,-7.3%,-45.1%,-25.1%
CCC1SC(N)=NC1=O (stereo unspecified),16.1%,9.65%,24.7%,20.4%,10.2%,5.55%
CC1=C(C(=O)NNC(=O)c2ccccc2)CC(C(=O)NNC(=O)c2ccccc2)=C(C)N1,-24.3%,14.5%,1.85%,-34.6%,-13.2%,-28.6%
c1ccc(CC2CO2)cc1 (stereo unspecified),-2.7%,-17.8%,-1.4%,-15.2%,-0.2%,-7.9%
CCSc1ccc2c3c(cccc13)C(=O)N(CCc1ccccn1)C2=O,-0.6%,-14.1%,11.8%,2.25%,6.2%,2.8%
CN(C)CCO[Si](C)(c1ccccc1)c1ccc(F)cc1 (stereo unspecified),16.6%,-7.95%,20.6%,-10.1%,11.8%,3.95%
O=c1c2c([nH]c3c1ccc1[nH]c4c(c(=O)c13)CCCC4)CCCC2,-18.9%,-0.75%,-12.6%,-13.6%,-8.5%,-2.3%
CCC(O)C(C)[N+](=O)[O-] (stereo unspecified),28%,-1.85%,7.45%,6%,1.75%,3.75%
Cc1ccc(N=Nc2c(N)nc(N)[nH]c2=O)c(C)c1,14.9%,-4.8%,-11.9%,9.6%,15.7%,19.8%
CCN(CC)CN1C(=O)C2C3C=CC(C2C1=O)C1C2C(=O)N(CN(CC)CC)C(=O)C2C31 (stereo unspecified),2.8%,-25.6%,-27.6%,-9.15%,-47.5%,-45.9%
C=CCOC(=O)C(C#N)C(C)CC(=O)OCC (stereo unspecified),-5.65%,-1.15%,-22.9%,-0.35%,5.25%,-5.55%
C/C(=N/NC(N)=S)c1c[nH]c(=O)[nH]c1=O,-3%,-16.6%,-4.45%,-9.6%,-5.95%,-7.35%
C/C=C/C(=O)OCCC#N,-27.1%,-2.3%,3.7%,14.7%,-17.1%,-8.85%
COc1cccc(Br)c1OC,-5.4%,1.2%,20.8%,38.6%,31.9%,-3.1%
COc1cc2c(cc1OC)C1=Cc3cc(OC)c(OC)cc3C(C)N1C=C2 (stereo unspecified),6.15%,-6.3%,-26.6%,-18.6%,-23.9%,-16.7%
CCCCCCCCCCCc1cc(=O)n(-c2ccccc2)n1C,98.8% (active),99.2% (active),99.2% (active),98.4% (active),98.5% (active),99% (active)
Cc1[nH]c2ccccc2c1C(CC(=O)O)c1ccccc1 (stereo unspecified),13.6%,-1.4%,-12.8%,-4.85%,-4.55%,-4.4%
CCCCCCC(C)N1C(=O)c2ccccc2C1=O (stereo unspecified),6.25%,6.75%,4.75%,-39.1%,0.7%,-8.4%

SMILES,growth inhibition [1],growth inhibition [2],growth inhibition [3],growth inhibition [4],growth inhibition [5],growth inhibition [6]
Cc1cc(C)c2c(c1)CSCc1cc(C)cc(C)c1-2,15.7%,-2.65%,19.1%,10%,1.05%,16.1%
CC(=O)N(C)CCc1c[nH]c2ccccc12,-18.4%,-37.5%,-33.9%,13.2%,9.85%,-4.8%
OCCN(Cc1ccccc1)Cc1ncccc1O,9.35%,-27.1%,-11.4%,8.85%,-3.9%,5.7%
C/C(N=NC(=S)N1CCCC1)=C1\C=CC=CN1O,5.45%,-8.35%,15.4%,-5.6%,7.95%,22.9%
COC(=O)C(Cl)=C1CC1,5.7%,10.4%,-6.95%,18.6%,6.25%,-5.6%
CCC(c1ccc(O)cc1)c1cc2c(cc1OCC(=O)OC)OCO2 (stereo unspecified),-5.1%,-9.3%,-4.65%,-6.75%,0.65%,10.2%
C=C1c2ccccc2C=NN1c1ccccc1,19.4%,4.35%,13.2%,4.25%,-8.75%,1%
CCOC(=O)CC(C(=O)OCC)c1ccccc1 (stereo unspecified),-3.4%,10.2%,-5.4%,-6.35%,9.85%,-19.4%
CCOC1CCCCO1 (stereo unspecified),-24.5%,-4.1%,-13.4%,9.4%,-13.8%,-8.1%
OCC(O)C(O)C(O)c1nn(-c2ccccc2)c2nc3ccccc3nc12 (stereo unspecified),3.6%,1.3%,3.4%,7.15%,11.3%,17.2%
COC1/C=C/C(C)C(C(C)C(OC)C(C)CCC(=O)C(C)C(C/C=C/N(C)C=O)OC)OC(=O)/C=C/C=C(\C)CC(OC)C(OC)C2=CC(=O)O[C@@H](C(C)C(OC)CC(OC)/C=C/C(C)C(O)C1)[C@H]2O (stereo partly specified),86.8% (active),90.2% (active),90% (active),89.8% (active),87.7% (active),91% (active)
O=c1cc2n(c(=O)n1Cc1ccccc1)CCC2,10.9%,4.25%,1.55%,1.5%,-3.9%,-6%
CCOC1(NC(=O)N(C)C)C2CCCC21 (stereo unspecified),3.4%,-4.15%,-0.1%,-29.9%,2.1%,-6.5%
CCCCCc1nc2c(c(=O)n(C)c(=O)n2C)n1C,14.2%,-9.35%,-1%,0%,6%,17.6%
NNC(=O)CNC(=O)c1ccccc1,11.5%,-14.6%,-10.9%,1.85%,0%,-15%
COC(=O)c1ccc(CSc2ccccc2NC(=S)Nc2cccc(SC)c2)o1,-15.2%,-38.8%,-18.6%,5.9%,-31.9%,-26.6%
N=C(N)c1nc2ccccc2s1,6.2%,-13.5%,17.4%,7.65%,24%,5.3%
CCc1cccc(C(C)C)c1NC(=O)C(=O)C(C(=O)C(=O)OC)c1nc2ccccc2[nH]c1=O (stereo unspecified),5.95%,-29.1%,8.85%,20.2%,-9.5%,2.9%
O=C(O)c1scc2c1CCCC2,-1.65%,-21.7%,-7.5%,-67%,-22.3%,-39.6%
O=Nc1c(-c2ccccc2)nnc(-c2ccccc2)c1N=O,-24.9%,6.95%,-0.3%,-54.8%,34.7%,-6.2%
